These results are taken from PubChem BioAssay (NCATS).

Values without a mark were called inactive. Inconclusive results are not listed. Calls of active or inactive are those of the source. Unless noted, calls come from the whole dose curve; as a rule, active = well fitted curve in the direction sought with a large enough effect; inconclusive = small, poorly fitted or top-dose-only effect, or another doubt; inactive = no such curve, though single readings can be large; an effect the other way counts as inactive or inconclusive.

Experiment [1] has as its target Cytochrome P450 1A2 (Homo sapiens) (UniProt P05177). The experiment in a line: p450-cyp1a2 (AID 410; calls by dose curve; note: potency is the fitted concentration of half-maximal effect). In short, it runs like this:
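Inhibition was calculated relative to 57 uM furafylline (full inhibition). The reaction used human CYP1A2 at 20nM with Luciferin-ME at its Km, 100uM, driven by an NADPH-regenerating system for 60 min at room temperature.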

Experiment [2] in a line: Stat Signaling Pathway (AID 446; active = well fitted curve in either direction with a large enough effect, not every such curve was filed as active;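 note: ME-180 cervical cancer cells given 40 pM IL-6 alongside compound; SIE-controlled beta-lactamase reporter measured as 460/530 nm FRET emission ratio; % is set by controls: 0 for no effect and ±100 for the full control effect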). The conditions noted are these: ME-180 SIE beta-lactamase reporter, IL-6 stimulated, 5 h; at 7.69 µM (top of the series) unless noted. The gist of the method:
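ME-180 SIE-bla cells; overnight plating; cpd + IL-6 40 pM, 5 h, 37 C; LiveBLAzer 2.5 h RT; 460/530 nm emission ratio. Normalized to 300 pM IL-6 and 125 nM JAK inhibitor controls.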

The target in experiment [3] is Glucocorticoid receptor (Homo sapiens) (UniProt P04150). The experiment in a line: GR-GFP Redistribution (AID 450;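 active = compounds whose dose series gives a full or clear partial fitted curve of increased nuclear translocation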; note: potency is the fitted concentration of half-maximal effect). The settings on record: U2OS GR-GFP nuclear translocation, laser cytometry, 2 h.
Chain of Glucocorticoid receptor (Homo sapiens) (P04150 whole entry, looked up, the tested form may be a part): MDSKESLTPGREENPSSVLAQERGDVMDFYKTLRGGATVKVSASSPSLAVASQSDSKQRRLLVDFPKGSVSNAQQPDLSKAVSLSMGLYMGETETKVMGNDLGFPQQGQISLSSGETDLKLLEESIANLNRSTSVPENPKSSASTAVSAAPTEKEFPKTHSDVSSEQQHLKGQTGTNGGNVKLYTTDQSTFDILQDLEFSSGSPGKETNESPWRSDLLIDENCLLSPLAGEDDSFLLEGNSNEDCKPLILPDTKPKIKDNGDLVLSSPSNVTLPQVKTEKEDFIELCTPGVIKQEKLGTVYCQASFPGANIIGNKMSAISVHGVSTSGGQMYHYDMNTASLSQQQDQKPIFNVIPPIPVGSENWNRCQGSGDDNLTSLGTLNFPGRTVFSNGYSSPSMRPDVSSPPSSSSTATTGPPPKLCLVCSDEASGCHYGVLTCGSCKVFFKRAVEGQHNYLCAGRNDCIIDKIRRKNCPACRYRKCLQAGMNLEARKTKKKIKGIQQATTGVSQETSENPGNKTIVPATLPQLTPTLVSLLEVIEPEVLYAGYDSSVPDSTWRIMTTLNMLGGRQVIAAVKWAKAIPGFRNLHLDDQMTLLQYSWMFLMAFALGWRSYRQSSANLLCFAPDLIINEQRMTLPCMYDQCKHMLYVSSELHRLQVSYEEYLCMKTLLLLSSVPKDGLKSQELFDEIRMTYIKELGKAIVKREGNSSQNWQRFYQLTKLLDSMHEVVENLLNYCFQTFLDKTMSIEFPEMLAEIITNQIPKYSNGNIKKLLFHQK
Experiment [4] has the same target. Briefly: GR-EFC Redistribution (AID 451; calls by dose curve; note: potency is the fitted concentration of half-maximal effect). The conditions noted are these: CHO-K1 GR-EFC translocation, beta-gal luminescence, 2 h. In short, it runs like this: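 Translocation of GR-ED fusion to nuclear EA restores b-gal, read by luminescence after 1 h room-temperature detection. Engineered CHO-K1 biosensor cells, 1,000/well, exposed 2 h at 37 C to titrations up to 46 uM final.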

The target in experiment [5] is Mitogen-activated protein kinase 10 (Mus musculus) (UniProt Q61831). The experiment in a line: JNK3 AlphaScreen Assay (AID 530; active = well fitted curve in either direction with a large enough effect, not every such curve was filed as active;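 note: kinase came from lysate of stimulated human HepG2 cells; signal reports phosphorylation of biotinylated GST-cJun 1-79 at Ser73 with 10 µM ATP; % is set by controls: 0 for no effect and ±100 for the full control effect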). The gist of the method:
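Room-temperature AlphaScreen kinase assay; pre-activated HepG2 lysate as JNK3 source, biotin-GST-cJun(1-79) substrate, 10 uM ATP, compound 15 min preincubation.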
On the technique in general: Bead proximity is the source of the signal in Alpha formats.

In experiment [6] the target is Cytochrome P450 3A4 (Homo sapiens) (UniProt P08684). Briefly: qHTS Assay for Activators of Cytochrome P450 3A4 (AID 885). Note: nearly all actives have a fitted effect of over 65% in size. The gist of the method: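 20nM CYP3A4 + 25uM Luciferin-PPXE (=KM), 200mM KPO4; cpd 10 min RT; NADPH regen, 60 min RT; stop w/ detection buffer, 20 min; luminescence. Normalized to 57 uM ketoconazole.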
Chain of Cytochrome P450 3A4 (Homo sapiens) (P08684 whole entry, looked up): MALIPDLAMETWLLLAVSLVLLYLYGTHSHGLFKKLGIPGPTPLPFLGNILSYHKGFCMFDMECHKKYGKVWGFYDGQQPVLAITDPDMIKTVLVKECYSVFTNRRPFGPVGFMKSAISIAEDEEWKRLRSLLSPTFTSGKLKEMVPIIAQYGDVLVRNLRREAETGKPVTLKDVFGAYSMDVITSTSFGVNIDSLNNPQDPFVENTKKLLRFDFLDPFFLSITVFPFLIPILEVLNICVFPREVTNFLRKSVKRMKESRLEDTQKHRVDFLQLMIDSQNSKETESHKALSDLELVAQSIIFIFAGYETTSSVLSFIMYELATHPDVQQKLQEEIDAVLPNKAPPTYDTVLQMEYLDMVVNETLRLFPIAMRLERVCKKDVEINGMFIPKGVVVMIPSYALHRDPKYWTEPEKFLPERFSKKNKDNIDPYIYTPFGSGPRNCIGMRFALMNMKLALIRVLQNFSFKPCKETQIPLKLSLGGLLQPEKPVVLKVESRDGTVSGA
Experiment [7] has as its target Cytochrome P450 2C19 (Homo sapiens) (UniProt P33261). Briefly: qHTS Assay for Inhibitors and Substrates of Cytochrome P450 2C19 (AID 899). Note: potency is the fitted concentration of half-maximal effect; nearly all actives have a fitted effect of over 60% in size. In short, it runs like this: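 5nM enzyme + 10uM Luciferin-H EGE (=KM), 50mM KPO4; cpd pin-transferred, 10 min 37C; NADPH regen, 60 min 37C; stopped w/ luciferin detection reagent, 20 min; luminescence. Normalized to 57uM ketoconazole (AC100).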
In general terms: Quantitative high-throughput screening tests each substance at several concentrations.

Experiment [8] addresses Dual specificity protein kinase CLK4 (Homo sapiens) (UniProt Q9HAZ1). The experiment in a line: qHTS Assay for Inhibitors of CDC-like Kinase 4 (Kinase-Glo Assay) (AID 1770). Note: nearly all actives have a fitted effect of over 65% in size. Note: potency is the fitted concentration of half-maximal effect. The gist of the method:
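Substrate mix (RS peptide 100 uM, ATP 1 uM) dispensed, compound pinned in, then Clk4 added to 25 nM final. Incubated 4.5 h at RT; Kinase-Glo reagent added, luminescence read after 5 min.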

Experiment [9] shares this target. Briefly: qHTS Assay for Inhibitors of CDC-like Kinase 4 (ADP-Glo Assay) (AID 1771). Note: nearly all actives have a fitted effect of over 70% in size. Note: potency is the fitted concentration of half-maximal effect. The gist of the method: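 Kinase reaction: Clk4 at 25 nM, RS repeat peptide substrate at 100 uM, ATP at 1 uM, 1 hr, room temperature. Product ADP detected as luciferase signal via ADP-Glo.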
Experiment [10] shares this target. Briefly: qHTS Assay for Inhibitors of CDC-like Kinase 4 (ADP-FP Assay) (AID 1795). Note: nearly all actives have a fitted effect of over 60% in size. Note: potency is the fitted concentration of half-maximal effect. The gist of the method:
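Clk4 6.25 nM; RS peptide 100 uM; ATP 1 uM; 25 mM Tris pH 7.5, 10 mM MgCl2; 1 h reaction. ADP detected via antibody/orange tracer FP displacement; TG003 positive control.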

Experiment [11] deals with Ubiquitin carboxyl-terminal hydrolase 1 (Homo sapiens) (UniProt O94782). The experiment in a line: Inhibitors of USP1/UAF1: Pilot qHTS (AID 504865).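 Note: rhodamine fluorescence freed from ubiquitin-rhodamine substrate followed over time; top concentration of the series differs between compounds; % is set by controls: 0 for no effect and ±100 for the full control effect; nearly all actives have a fitted effect of over 35% in size.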 In short, it runs like this:
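In 50mM HEPES pH 7.8 containing 0.5mM EDTA, 1mM TCEP, 0.1 mg/ml BSA and 0.01% Tween-20, 1nM USP1/UAF1 is exposed to compound for 15 min, then Ub-Rho (150nM final) is added and fluorescence is read over time.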

Experiment [12] in a line: Primary qHTS for small molecule stabilizers of the endoplasmic reticulum resident proteome: Secreted ER Calcium Modulated Protein (SERCaMP) assay (AID 1508630). Note: % is set by controls: 0 for no effect and ±100 for the full control effect. In short, it runs like this:
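GLuc-SERCaMP-expressing SH-SY5Y cells, pretreated 16 h with compound, are challenged with thapsigargin to empty ER calcium stores; after 4 h, coelenterazine is added directly to the medium and luminescence is imaged.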

The nature of experiment [13]: AP1 Signaling Pathway (AID 357; active = well fitted curve in either direction with a large enough effect, not every such curve was filed as active; note: % is set by controls: 0 for no effect and ±100 for the full control effect). The settings on record: ME-180 AP-1-bla reporter, EGF-induced, beta-lactamase ratio, 5 h; at 7.69 µM (top of the series) unless noted. In short, it runs like this: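 In this screen, ME-180 cells in Opti-MEM with 0.5% dialyzed FBS received EC50 EGF and compound titrations for 5 h. AP-1 reporter beta-lactamase was detected via CCF4 ratio, giving AC50 for positive and negative modulators.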

The nature of experiment [14]: NFAT Signaling Pathway (AID 444; active = well fitted curve in either direction with a large enough effect, not every such curve was filed as active). The settings on record: Jurkat NFAT-bla M1, carbachol, beta-lactamase ratio, 5 h; at 7.69 µM (top of the series) unless noted. The gist of the method:
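Read-out: CCF4 FRET ratio (460 nm/530 nm) after 1 h RT dye loading, used for %activity and AC50 from titration series. Cells: Jurkat NFAT-β-lactamase/M1 line, treated with compound plus 1 uM carbachol for 5 h, 37 °C.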

Experiment [15] concerns the target 3',5'-cyclic-AMP phosphodiesterase 4B (Homo sapiens) (UniProt Q07343). Briefly: qHTS Assay for Inhibitors of PDE-IV (AID 607; active = well fitted activation curve with a large enough effect in the main read-out, with a control signal flat, not every such curve was filed as active; note: % of control where 0% means no effect). The gist of the method:
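ACTOne HEK293 cells carry a modified cAMP-gated CNG channel and express endogenous PDE4; plated 1000 cells/well, compounds up to 22.9 uM final. Membrane-potential dye fluorescence (ex 535/em 590) was read; parental cells received 10 uM forskolin + 100 uM RO 20-1724.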

Experiment [16] addresses Lysosomal acid glucosylceramidase (Homo sapiens) (UniProt P04062). Briefly: Glucocerebrosidase-p2 (AID 348; in the data active = potency below about 10 µM; note: potency is the fitted concentration of half-maximal effect). The settings on record: purified GBA, blue fluorogenic substrate, 40 min. In short, it runs like this: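 Compounds titrated from 0.6 nM upwards against 0.2 nM enzyme in pH 5.9 citric acid/KH2PO4, taurocholate, tween-20; blue fluorogenic substrate 80 uM, 40 min room temperature, stopped and read Ex 365/Em 440 for AC50.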

The target of experiment [17] is Cytochrome P450 3A4 (Homo sapiens) (UniProt P08684). The experiment in a line: qHTS Assay for Inhibitors and Substrates of Cytochrome P450 3A4 (AID 884). Note: potency is the fitted concentration of half-maximal effect; nearly all actives have a fitted effect of over 50% in size. In short, it runs like this:
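20 nM human CYP3A4 with 25 uM Luciferin-PPXE (at KM) in 200 mM KPO4, preincubated 10 min with compound; NADPH regeneration started a 60 min RT reaction. Luciferin detected by luminescence, normalized to 57 uM ketoconazole as full inhibition.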

Experiment [18] has as its target Cytochrome P450 2D6 (Homo sapiens) (UniProt P10635). The experiment in a line: qHTS Assay for Inhibitors and Substrates of Cytochrome P450 2D6 (AID 891). Note: potency is the fitted concentration of half-maximal effect; nearly all actives have a fitted effect of over 60% in size. The gist of the method:
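Human CYP2D6 (5 nM) with 30 uM Luciferin-ME EGE (at Km) in 100 mM KPO4, compound preincubated 10 min, then NADPH regeneration system for 60 min at room temperature. Luciferin read by luminescence; normalized to 1.43 uM quinidine.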

Experiment [19] in a line: qHTS Assay for Identification of Small Molecule Agonists for Hypoxia Response Element Signaling Pathway (AID 914; active = well fitted activation curve with a large enough effect in the signal ratio, with a control signal flat, not every such curve was filed as active; the % refers to the signal ratio; note: % of control where 0% means no effect). The settings on record: ME-180 (cervical carcinoma) HRE-bla reporter, beta-lactamase ratio, CoCl2, 17 h; activation: hits give high values. In short, it runs like this:
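In Opti-MEM containing 0.5% dialyzed FBS and 10 mM HEPES, ME-180 HRE-bla cells received a compound titration and EC50 CoCl2. They were incubated 17 hours, then CCF4-loaded 2.5 hours at room temperature before ratio reading.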

For experiment [20], the target named is Cytochrome P450 2C9 (Homo sapiens) (UniProt P11712). The experiment in a line: qHTS Assay for Inhibitors and Substrates of Cytochrome P450 2C9 (AID 883). Note: % is set by controls: 0 for no effect and ±100 for the full control effect; nearly all actives have a fitted effect of over 60% in size. In short, it runs like this:
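Inhibition of CYP2C9 is scored as loss of luminescence, with 57uM sulphaphenazole defining 100% inhibition. Substrate Luciferin-H is used at 100uM, equal to its KM; enzyme at 10nM in 25mM KPO4, 60 min at 37C with NADPH regeneration.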

Chain of Dual specificity protein kinase CLK4 (Homo sapiens) (Q9HAZ1 whole entry, looked up): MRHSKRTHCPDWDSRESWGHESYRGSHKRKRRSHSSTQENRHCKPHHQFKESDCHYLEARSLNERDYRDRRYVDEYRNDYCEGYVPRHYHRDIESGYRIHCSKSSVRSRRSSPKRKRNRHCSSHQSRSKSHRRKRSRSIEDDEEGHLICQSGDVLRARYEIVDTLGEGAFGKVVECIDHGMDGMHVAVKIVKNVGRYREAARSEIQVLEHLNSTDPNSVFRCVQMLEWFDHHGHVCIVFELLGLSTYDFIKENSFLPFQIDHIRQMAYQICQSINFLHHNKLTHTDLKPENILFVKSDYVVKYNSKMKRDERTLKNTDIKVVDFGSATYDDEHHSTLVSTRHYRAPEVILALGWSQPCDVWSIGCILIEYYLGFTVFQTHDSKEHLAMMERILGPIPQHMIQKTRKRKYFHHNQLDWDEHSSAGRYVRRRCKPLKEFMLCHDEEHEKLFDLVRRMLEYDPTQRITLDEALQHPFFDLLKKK
Chain of Ubiquitin carboxyl-terminal hydrolase 1 (Homo sapiens) (O94782 whole entry, looked up): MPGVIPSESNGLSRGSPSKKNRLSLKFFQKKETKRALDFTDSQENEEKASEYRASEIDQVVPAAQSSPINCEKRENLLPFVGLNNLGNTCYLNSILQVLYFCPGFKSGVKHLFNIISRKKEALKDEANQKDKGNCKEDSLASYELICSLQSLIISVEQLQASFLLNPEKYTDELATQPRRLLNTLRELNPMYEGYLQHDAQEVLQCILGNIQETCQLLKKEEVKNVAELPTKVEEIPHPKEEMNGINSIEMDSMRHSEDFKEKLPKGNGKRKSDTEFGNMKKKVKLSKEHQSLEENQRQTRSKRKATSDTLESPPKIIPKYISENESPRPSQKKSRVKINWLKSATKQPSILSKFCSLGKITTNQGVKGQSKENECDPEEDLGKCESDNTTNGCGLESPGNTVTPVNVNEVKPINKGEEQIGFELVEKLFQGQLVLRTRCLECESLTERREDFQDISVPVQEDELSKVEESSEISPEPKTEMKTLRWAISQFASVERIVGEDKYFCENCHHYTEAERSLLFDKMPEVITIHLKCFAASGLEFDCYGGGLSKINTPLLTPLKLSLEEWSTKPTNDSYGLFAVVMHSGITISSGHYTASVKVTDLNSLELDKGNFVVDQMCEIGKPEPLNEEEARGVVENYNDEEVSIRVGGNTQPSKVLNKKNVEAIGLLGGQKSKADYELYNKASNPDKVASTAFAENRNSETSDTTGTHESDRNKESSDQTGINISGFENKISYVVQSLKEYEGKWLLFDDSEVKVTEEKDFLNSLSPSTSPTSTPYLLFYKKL
Chain of Cytochrome P450 1A2 (Homo sapiens) (P05177 whole entry, looked up): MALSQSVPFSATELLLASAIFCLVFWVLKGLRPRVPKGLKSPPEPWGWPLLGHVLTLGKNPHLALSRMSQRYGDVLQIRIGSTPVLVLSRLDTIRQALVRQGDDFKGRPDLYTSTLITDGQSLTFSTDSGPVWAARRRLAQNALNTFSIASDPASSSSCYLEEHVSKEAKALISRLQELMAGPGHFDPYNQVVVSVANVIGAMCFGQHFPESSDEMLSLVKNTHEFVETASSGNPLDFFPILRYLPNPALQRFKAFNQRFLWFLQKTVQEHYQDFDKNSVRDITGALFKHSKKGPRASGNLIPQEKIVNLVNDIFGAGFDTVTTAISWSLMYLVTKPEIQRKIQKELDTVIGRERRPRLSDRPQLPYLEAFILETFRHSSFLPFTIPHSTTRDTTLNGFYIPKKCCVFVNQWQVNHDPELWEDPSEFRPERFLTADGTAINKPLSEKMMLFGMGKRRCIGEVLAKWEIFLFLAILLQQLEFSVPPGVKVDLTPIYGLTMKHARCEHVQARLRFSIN
Chain of 3',5'-cyclic-AMP phosphodiesterase 4B (Homo sapiens) (Q07343 whole entry, looked up): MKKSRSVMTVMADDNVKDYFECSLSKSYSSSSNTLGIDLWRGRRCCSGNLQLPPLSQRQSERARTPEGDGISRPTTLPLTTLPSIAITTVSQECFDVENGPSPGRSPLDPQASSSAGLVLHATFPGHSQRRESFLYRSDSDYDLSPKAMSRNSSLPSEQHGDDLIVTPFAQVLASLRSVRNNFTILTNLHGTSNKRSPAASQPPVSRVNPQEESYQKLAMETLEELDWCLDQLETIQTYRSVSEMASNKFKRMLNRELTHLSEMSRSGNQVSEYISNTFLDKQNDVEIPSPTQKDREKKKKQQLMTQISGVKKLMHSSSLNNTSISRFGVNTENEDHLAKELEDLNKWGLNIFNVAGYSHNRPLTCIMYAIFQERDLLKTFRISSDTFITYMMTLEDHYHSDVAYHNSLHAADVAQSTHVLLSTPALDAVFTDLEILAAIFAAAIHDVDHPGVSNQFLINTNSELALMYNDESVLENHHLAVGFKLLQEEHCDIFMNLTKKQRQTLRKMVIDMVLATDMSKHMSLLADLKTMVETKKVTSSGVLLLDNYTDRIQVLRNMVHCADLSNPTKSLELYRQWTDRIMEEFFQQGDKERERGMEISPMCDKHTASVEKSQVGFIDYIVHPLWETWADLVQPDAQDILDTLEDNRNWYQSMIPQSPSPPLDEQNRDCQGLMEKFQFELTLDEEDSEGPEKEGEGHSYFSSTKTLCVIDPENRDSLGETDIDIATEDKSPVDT
Chain of Cytochrome P450 2C19 (Homo sapiens) (P33261 whole entry, looked up): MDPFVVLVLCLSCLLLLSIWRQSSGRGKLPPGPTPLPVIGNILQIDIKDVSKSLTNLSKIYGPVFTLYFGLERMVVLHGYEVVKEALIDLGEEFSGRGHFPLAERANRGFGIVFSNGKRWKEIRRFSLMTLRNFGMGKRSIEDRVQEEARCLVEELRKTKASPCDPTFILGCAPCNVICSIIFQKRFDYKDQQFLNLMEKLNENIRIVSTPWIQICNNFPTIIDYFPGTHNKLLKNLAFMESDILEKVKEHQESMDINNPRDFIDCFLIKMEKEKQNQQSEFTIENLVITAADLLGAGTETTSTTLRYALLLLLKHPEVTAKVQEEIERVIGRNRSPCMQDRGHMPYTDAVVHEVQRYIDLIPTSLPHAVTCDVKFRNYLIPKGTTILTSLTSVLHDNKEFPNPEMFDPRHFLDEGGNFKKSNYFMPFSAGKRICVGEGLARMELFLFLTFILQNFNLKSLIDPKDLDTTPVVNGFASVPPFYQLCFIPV
Chain of Cytochrome P450 2C9 (Homo sapiens) (P11712 whole entry, looked up): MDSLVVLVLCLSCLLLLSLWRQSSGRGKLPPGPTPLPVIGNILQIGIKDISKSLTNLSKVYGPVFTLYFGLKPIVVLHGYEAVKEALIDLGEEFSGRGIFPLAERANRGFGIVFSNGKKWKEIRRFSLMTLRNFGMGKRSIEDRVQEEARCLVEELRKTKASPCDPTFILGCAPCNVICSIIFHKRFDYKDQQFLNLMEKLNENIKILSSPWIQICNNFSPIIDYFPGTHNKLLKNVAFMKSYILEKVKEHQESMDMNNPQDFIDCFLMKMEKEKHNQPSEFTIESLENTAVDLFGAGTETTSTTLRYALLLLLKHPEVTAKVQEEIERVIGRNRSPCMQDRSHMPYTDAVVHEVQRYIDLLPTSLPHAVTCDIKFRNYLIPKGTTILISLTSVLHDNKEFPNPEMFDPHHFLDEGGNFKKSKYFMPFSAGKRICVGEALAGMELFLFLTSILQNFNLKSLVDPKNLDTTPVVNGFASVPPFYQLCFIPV

In the case of `COc1cccc(-c2ccc3ncnc(N4CCOCC4)c3c2)c1`, the Potency was 1 µM (active) in experiment [1]; above 46 µM in [3]; above 46 µM in [4]; 3.98 µM (active) in experiment [7]; 1.41 µM (active) in experiment [8]; 1.58 µM (active) in experiment [9]. In addition, in experiment [10], the Potency was 1.12 µM (active). Besides, the activity, negative = inhibition in [2] was 8.65%. Further, the Potency result in experiment [5], in experiment [6] and in experiment [11] was “inactive” each time. The outcome in [12] was inactive.

As for `O=c1c(-c2cccs2)nc2cncnc2n1Cc1ccc(F)cc1`, the activity change, negative = inhibition was -19.2% in experiment [13] and -15.7% in experiment [14]. Further, the Potency in experiment [1] is 2.51 µM (active); in experiment [3], above 9.22 µM; in experiment [4], above 46 µM; in experiment [7] it was 7.94 µM (active). In addition, the activity, negative = inhibition in [2] is -3.58%. In addition, the Potency result in experiment [5], in [15], in experiment [6], in experiment [8], in experiment [9] and in [10] was “inactive” each time. In addition, the Potency entry in experiment [11] is “inactive”. Moreover, the result in experiment [12] was inactive.

For the compound `COc1ccc2[nH]cc(CCNc3cc(-c4ccc(C(=O)N(C)C)cc4)ncn3)c2c1`, the Potency in [16] was above 11.4 µM; in experiment [1], 20 µM (active); in experiment [3] it was above 46 µM; in experiment [4] it was above 46 µM; in experiment [17], 6.31 µM (active); in experiment [8] it was 10 µM (active). In [9], the Potency is 10 µM (active). Besides, the activity change, negative = inhibition in experiment [13] is -10.4%; in experiment [14] it was 0.0562%. Besides, the activity, negative = inhibition in experiment [2] is -10.6%. Besides, the Potency result in [5], in [15], in experiment [6] and in experiment [11] was “inactive” each time. Further, in [12], the result was inactive.

In the case of `CN(C)c1ncc2nc(-c3cccc(C#N)c3)c(=O)n(C[C@H]3CCCO3)c2n1`, in [13], the activity change, negative = inhibition was -22.3%. Also, the Potency in [1] was 3.16 µM (active); in experiment [3], above 9.22 µM; in [4] it was above 46 µM. In addition, the activity, negative = inhibition in experiment [2] was 1.32%. Also, the Potency result in experiment [5], in [15], in experiment [8], in experiment [9], in experiment [10] and in experiment [11] was “inactive” in each case. Also, the result in experiment [12] was inactive.

For `COc1cccc(-c2nccc(N(C)Cc3ccco3)n2)c1`, the activity change, negative = inhibition in experiment [13] is -11.4%; in experiment [14], -1.32%. In addition, the Potency in [1] was 0.631 µM (active); in experiment [3], above 46 µM; in experiment [4] it was above 46 µM; in experiment [18] it was 1.26 µM (active); in experiment [7], 5.01 µM (active); in experiment [8], 8.91 µM (active). Also, the Potency is 8.91 µM (active) in [9] and 7.94 µM (active) in experiment [10]. For the same compound, the activity, negative = inhibition in experiment [2] was -2.39%. Further, the Potency entry in [5], in experiment [15] and in experiment [6] was “inactive” throughout. Further, the activation in [19] is -11.6%. Moreover, the outcome in [12] was inactive.

For `CS(=O)(=O)Nc1cccc(-c2cc(NCc3cccs3)ncn2)c1`, the activity change, negative = inhibition in experiment [13] is -14.7%; in experiment [14], -3.98%; in [20] it was 35.3% [at 2.29 µM]. Further, the Potency in experiment [1] was 6.31 µM (active); in experiment [3] it was above 46 µM; in [4], above 46 µM; in experiment [8] it was 10 µM (active); in [9], 12.6 µM (active); in experiment [10], 12.6 µM (active). Further, in experiment [2], the activity, negative = inhibition is -1.82%. Also, the Potency result in experiment [5], in experiment [15], in experiment [6] and in [11] was “inactive” throughout. Also, in [12], the result was inactive.
